Measured values from PubChem BioAssay AID623877 (Johns Hopkins Ion Channel Center, 2012).
The whole screen tested about 340,000 compounds, of which about 1,000 (0.29%) were called active.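 The calls were made as follows: active = fluorescence-ratio B-score plate-corrected deviation score at least 3 library SD below zero, with starting fluorescence score within 5 deviations; inactive = the rest.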 For the sample, actives were picked, then their nearest neighbours and some compounds at random.

The molecules below were run against Anoctamin-1 (Mus musculus) (UniProt Q8BHY3) (assay: TMEM16A chloride channel activators or potentiators, primary screen, cell-based, HTS (AID 623877;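 as to B-score: channel opened by trigger with iodide after compound preincubation; score built on the fluorescence ratio of max minus min over baseline; more negative score means more quench and so TMEM16A activation or potentiation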)). Settings: HEK293 TMEM16A/YFP-H148Q/I152L, iodide quench fluorescence, at 10 µM; hits give low values.
Chain of Anoctamin-1 (Mus musculus) (Q8BHY3 whole entry, looked up): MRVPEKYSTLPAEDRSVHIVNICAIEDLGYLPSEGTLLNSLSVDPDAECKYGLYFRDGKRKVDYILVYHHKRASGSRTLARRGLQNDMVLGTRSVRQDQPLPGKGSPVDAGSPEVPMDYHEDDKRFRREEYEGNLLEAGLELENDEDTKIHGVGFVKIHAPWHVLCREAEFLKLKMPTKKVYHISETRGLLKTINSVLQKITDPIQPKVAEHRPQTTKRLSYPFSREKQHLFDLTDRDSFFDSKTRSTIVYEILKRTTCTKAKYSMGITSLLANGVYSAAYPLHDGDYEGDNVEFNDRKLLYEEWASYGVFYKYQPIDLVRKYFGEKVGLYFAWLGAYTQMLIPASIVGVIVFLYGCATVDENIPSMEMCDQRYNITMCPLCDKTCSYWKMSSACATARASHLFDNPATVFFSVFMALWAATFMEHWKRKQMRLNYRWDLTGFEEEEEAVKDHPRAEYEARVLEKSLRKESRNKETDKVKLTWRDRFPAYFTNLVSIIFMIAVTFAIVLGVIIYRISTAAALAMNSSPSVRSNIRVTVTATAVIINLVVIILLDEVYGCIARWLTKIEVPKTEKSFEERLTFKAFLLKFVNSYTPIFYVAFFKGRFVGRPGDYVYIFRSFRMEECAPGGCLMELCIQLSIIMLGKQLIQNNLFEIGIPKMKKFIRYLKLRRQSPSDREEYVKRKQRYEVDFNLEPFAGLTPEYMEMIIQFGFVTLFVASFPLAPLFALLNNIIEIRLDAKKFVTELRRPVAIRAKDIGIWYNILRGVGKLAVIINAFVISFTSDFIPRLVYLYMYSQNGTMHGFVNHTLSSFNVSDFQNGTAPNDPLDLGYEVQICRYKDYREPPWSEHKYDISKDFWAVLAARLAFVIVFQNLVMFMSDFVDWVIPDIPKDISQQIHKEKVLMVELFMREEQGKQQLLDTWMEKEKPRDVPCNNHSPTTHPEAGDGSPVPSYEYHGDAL

Row | SMILES | B-score
1 | COc1ccc(Cl)cc1C(=O)NNC(=O)c1nc2nc(C)cc(C)n2n1 | inactive
2 | COc1ccc(NC(=O)Cn2nnc(C(=O)NCCc3ccc(OC)c(OC)c3)c2N)cc1 | inactive
3 | COCCNC(=O)CSc1nc2c(n1-c1ccccc1)CCCC2 | inactive
4 | O=C1c2ccccc2C(=O)N1CCCCCCN1C(=O)c2ccccc2C1=O | inactive
5 | CC(=O)Nc1ccc(C(=O)Nc2cc(S(=O)(=O)N3CCOCC3)ccc2N2CCOCC2)cc1 | inactive
6 | CC(C)CCN1CCN(Cc2ccc(C(F)(F)F)cc2)CC1CCO (stereo not given) | inactive
7 | Cc1ccc(NC(=O)Cc2nc(COC(=O)C(C)NS(=O)(=O)c3ccc(C)cc3)cs2)cc1 (stereo not given) | -5.62 (active)
8 | COc1cccc(C(=O)N2CCC(n3nccc3NC(=O)C3CCOC3)CC2)c1 (stereo not given) | inactive
9 | CCOC(=O)C1(Cc2ccc(O)cc2)NC(c2ccccc2F)C2C(=O)N(C)C(=O)C21 (stereo not given) | inactive
10 | Cc1ccc(S(=O)(=O)Nc2nc(C)cc(-n3nc(C)cc3C)n2)cc1 | inactive
11 | C#CCOCCOCCOCCNc1nc(N2CCN(C(=O)C(Cc3ccc(O)cc3)n3cc(C(N)CC(C)C)nn3)CC2)nc(N2CCN(C(=O)C(Cc3ccc(O)cc3)n3cc(C(N)C(C)CC)nn3)CC2)n1 (stereo not given) | inactive
12 | Cc1ccc2nc(N3C(=O)C(O)=C(C(=O)c4ccco4)C3c3cccc(O)c3)sc2c1 (stereo not given) | inactive
13 | CSc1nc2sc3c(c2c(=O)[nH]1)CCc1ccccc1-3 | inactive
14 | Nn1c(SCC(=O)NC(=O)NC2CCCC2)nnc1-c1ccccc1F | inactive
15 | O=C(C(Cl)Cl)N1CCN(c2ccccn2)CC1 | inactive
16 | COC1=C/C(=C/c2c(N)n3nc(CC(=O)N4CCOCC4)sc3nc2=O)C=CC1=O | -12.3 (active)
17 | Cc1ccccc1OCCC(=O)OCC(=O)NCCc1ccc(S(N)(=O)=O)cc1 | inactive
18 | CC(C)c1nc2oc3c(N4CCN(C)CC4)ncnc3c2c2c1CCC2 | inactive
19 | COc1ccc(S(=O)(=O)NC(C)C(=O)Nc2cccc([N+](=O)[O-])c2)cc1 (stereo not given) | inactive
20 | CCn1c(COc2ccccc2)nnc1SCC(=O)Nc1ccc2c(c1)OCCO2 | -32.9 (active)
21 | CCOC(=O)c1ccccc1NC(=O)COC(=O)CCC(=O)N1CCOCC1 | inactive
22 | COc1ccc(C(=O)OCC(=O)NCCCc2ccccc2)cc1OC | inactive
23 | CCCSc1ncccc1C(=O)O | inactive
24 | O=C(CCNC(=O)c1ccc([N+](=O)[O-])cc1)NC1CCCCC1 | inactive
25 | O=C(CCc1nnc2ccc(NCCCN3CCCC3=O)nn12)NCc1ccccc1Cl | inactive
26 | CCc1ccc(NC(=O)Cn2nnc(C(=O)NCc3ccc(OC)cc3)c2N)cc1 | -25.9 (active)
27 | Cc1ccc2c(c1)C(c1ccccc1)N(C(=O)c1ccc(S(=O)(=O)N3CCOCC3)cc1)CC(=O)N2 (stereo not given) | inactive

Row | SMILES | B-score
28 | Cc1ccc(CSCC(=O)N(C)CC(=O)Nc2ccc(C)cc2)cc1 | inactive
29 | COc1ccc(Cn2c(=O)cc(C)[nH]c2=S)cc1 | inactive
30 | O=P(c1cccs1)(c1cccs1)c1cccs1 | inactive
31 | COc1ccc(N=C2C=CC(=O)O2)cc1 | inactive
32 | O=c1oc2ccccc2c(=O)c2ccccc12 | inactive
33 | COc1cccc(N2CCN(CC(=O)Nc3ccnn3C3CCCC3)CC2)c1 | -41.6 (active)
34 | CCOCCCNC(=S)N1CCC(NC(=O)C2CCCCC2)CC1 | inactive
35 | O=C(NCc1ccco1)C1CCCN(S(=O)(=O)c2ccccc2)C1 (stereo not given) | inactive
36 | CCCC(C(=O)n1nc(C)cc1C)C(NS(=O)(=O)c1ccc(C)cc1)c1ccccc1 (stereo not given) | -8.83 (active)
37 | CN(CCC(=O)Nc1cc(S(=O)(=O)N(C)C)ccc1Cl)CC(=O)Nc1ccc(F)cc1 | inactive
38 | CC(C)N(Cc1ccccc1)C(=S)Nc1ccc(OC(F)F)cc1 | inactive
39 | NS(=O)(=O)c1ccc(NC(=O)COC(=O)c2c3c(nc4ccccc24)/C(=C\c2ccc4c(c2)OCO4)CCC3)cc1 | inactive
40 | C=CCN(CC=C)CCOc1ccccc1[N+](=O)[O-] | inactive
41 | CCOC(=O)c1c(/N=C/C2C(=O)CC(C)(C)CC2=O)sc(C)c1C | inactive
42 | COCC1CCCN(Cc2nc(-c3ccc4c(c3)OCO4)no2)C1 (stereo not given) | inactive
43 | Cc1ccc(CNC(=O)c2cccnc2Cl)cc1 | inactive
44 | O=C(CNc1ccccc1N1CCCC1=O)Nc1cc(Cl)ccc1-n1cncn1 | inactive
45 | Cc1ccc(NS(=O)(=O)c2ccc3c(c2)oc(=O)n3C)c(C)c1 | inactive
46 | CCc1cccc(NC(=O)COC(=O)C2CCN(c3ccc(C(F)(F)F)cn3)CC2)c1 | inactive
47 | Nc1ccc2[nH]c(=S)sc2c1 | inactive
48 | CC(=O)c1cc(NC(=O)c2ccccc2)c(=O)oc1/C=C/N(C)C | -6.65 (active)
49 | CCN(CCCCOC(=O)c1ccc(OC)c(OC)c1)C(C)Cc1ccc(OC)cc1 (stereo not given) | -9 (active)
50 | O=C(O)C1CCN1C1CCCCC1 (stereo not given) | -6.61 (active)
51 | COC(=O)C[n+]1cccc2ccccc21 | -8.8 (active)
52 | O=C(Oc1ccccc1)Oc1ccc2c(c1)oc(=O)c1ccccc12 | inactive
53 | C#CCOCCOCCOCCNc1nc(N2CCN(C(=O)Cn3cc(CCCCN)nn3)CC2)nc(N2CCN(C(=O)[C@H](CCCCN)n3cc(CCC(=O)O)nn3)CC2)n1 | inactive
54 | NC(=O)C1CCN(C(=O)c2cn(-c3ccccc3)nc2-c2cccnc2)CC1 | inactive

Row | SMILES | B-score
55 | O=C(Nc1cccc(Cl)c1)C1CCCN(c2cnccn2)C1 (stereo not given) | inactive
56 | CC(C)CCN1CCN(C/C=C/c2ccco2)CC1CCO (stereo not given) | -7.6 (active)
57 | Cc1cc(C)c2c(c1)cc(C)c1nnc(SCC(=O)Nc3cc(C)on3)n12 | inactive
58 | COc1cccc2c1OCC(CN1CCN(C3CCCCC3)C(CCO)C1)=C2 (stereo not given) | inactive
59 | O=C(COc1ccc(NC(=O)c2ccccc2[N+](=O)[O-])cc1)c1ccc(F)cc1 | inactive
60 | O=C(c1ccc(Cl)c(S(=O)(=O)N2CCCCCC2)c1)N1CCN(c2ccc(O)cc2)CC1 | -41.2 (active)
61 | C=C(Cl)COC(=O)C1C2C=CC(C2)C1C(=O)O (stereo not given) | inactive
62 | C[C@H](NC(=O)c1nc[nH]c1C(=O)N[C@@H](C)C(=O)OC(C)(C)C)C(=O)OC(C)(C)C | inactive
63 | CCOC(=O)c1cc(NC(=O)c2ccc(Cl)cc2)c(=O)oc1-c1ccccc1 | inactive
64 | Nc1c(Cl)cc(-c2csc(N3CCCC3c3nc4cc(Cl)c(Cl)cc4n3CCOCCO)n2)cc1Cl (stereo not given) | inactive
65 | O=C(NCCCc1ccccc1)c1cc(COc2c(F)cccc2F)on1 | inactive
66 | O=C(C[n+]1cc(Br)cc2ccccc21)c1ccc(F)cc1 | inactive
67 | CCCCSc1[nH]c(=O)c(C(=O)OCC)cc1C#N | inactive
68 | CCn1c(COc2c(C)cccc2C)nnc1SCc1nc2ccccc2c(=O)[nH]1 | -4.66 (active)
69 | C=CCOc1cccc(C2C(C(=O)c3ccc(C)o3)=C(O)C(=O)N2c2nnc(C)s2)c1 (stereo not given) | inactive
70 | C=CCC[C@H](Cc1ccc(F)cc1)C(=O)OC[C@H](C)NC(=O)[C@H](CC=C)CC(=O)N(CCO)Cc1ccccc1 | inactive
71 | CCC(NC(=O)C1CCCC1)c1ccc(C)cc1 (stereo not given) | inactive
72 | Nc1nnc(SCC(=O)NC2CCCc3ccccc32)s1 (stereo not given) | -16.7 (active)
73 | COc1ccc(NC(=S)Nc2ccc(S(N)(=O)=O)cc2)c(C)c1 | -4.58 (active)
74 | CC(Sc1nncn1C)C(=O)Nc1cc(C(F)(F)F)ccc1N1CCOCC1 (stereo not given) | inactive
75 | CCC(C)NC(=O)CCCc1ccccc1 (stereo not given) | inactive
76 | CC(=O)Nc1ccc(S(=O)(=O)NC(C)C(=O)OCC(=O)NC2CCCC2)cc1 (stereo not given) | inactive
77 | Cc1ccc(CCNC(=O)C2CCN(S(=O)(=O)N3CCCC3)CC2)cc1 | inactive
78 | COc1ccc(C(CCN(Cc2ccc(OC)c(OC)c2)C(=O)CCl)c2ccccc2)cc1 (stereo not given) | inactive
79 | Cc1ccc(CN2CCN(Cc3ccccc3-c3ccco3)CC2CCO)o1 (stereo not given) | inactive
80 | O=C1C(=O)N(c2ccccc2)c2ccccc21 | inactive
81 | NC(=O)N1CCCC1C(=O)Nc1ccc(Cl)c(Cl)c1 (stereo not given) | inactive

Row | SMILES | B-score
82 | O=C(c1ccc(OC2CCN(C/C=C/c3ccc(F)cc3)CC2)cc1)N1CCCCC1 | inactive
83 | CN(CCN1CCOCC1)Cc1nc(-c2ccc3c(c2)OCO3)no1 | -6.61 (active)
84 | CCCS(=O)(=O)N1CCCC(C(=O)NCc2ccco2)C1 (stereo not given) | inactive
85 | Cc1cccc(NC(=S)Nc2ccc(Cl)c(Cl)c2)c1 | inactive
86 | C=CCC1=C/C(=C\c2c(N)n3nc(CC(=O)N4CCOCC4)sc3nc2=O)C=C(OC)C1=O | inactive
87 | CC[C@@H]1CCCCc2ccccc2[C@@H](C(=O)C[C@H](O)CC(C)=O)OC1=O | inactive
88 | CC(=O)C[C@@H](O)CC(=O)[C@H]1OC(=O)CCCCCCc2ccccc21 | -17.5 (active)
89 | COc1ccc(S(=O)(=O)N2CCCCCC2)cc1C(=O)N(C)Cc1cccc(OC)c1OC | -5.67 (active)
90 | CCC(C)n1[nH]c(=O)cc1N (stereo not given) | inactive
91 | Cc1noc(C)c1S(=O)(=O)NCCc1ccc(S(N)(=O)=O)cc1 | inactive
92 | CC1=CC(=NNS(=O)(=O)c2ccc([N+](=O)[O-])cc2)CC(C)(C)C1 | inactive
93 | CC(C)NC(=O)NC(=O)CSc1nnc(-c2ccccc2F)n1N | inactive
94 | O=C(OCC(=O)N1CCN(C(=O)c2ccco2)CC1)c1cccc(O)c1 | inactive
95 | Nc1ncnc2c1cnn2C1CC(O)C(CO)O1 (stereo not given) | inactive
96 | CCn1ccnc1CN(C)Cc1nc(-c2ccc3c(c2)OCO3)no1 | inactive
97 | Cc1cc(C)n2nc(C(=O)N(C)C(c3ccccc3)c3ccccc3)nc2n1 | inactive
98 | CCn1c(SCC(=O)Nc2ccc3c(c2)OCCO3)nnc1C(C)C | inactive
99 | CC(Sc1nnnn1C1CCCCC1)C(=O)O (stereo not given) | inactive
100 | CC(=O)OCC1(O)CC23CCC4c5ccoc5CCC4(C)C2CCC1C3 (stereo not given) | -17.2 (active)
101 | Cc1cc(-c2ccc(C)c(S(=O)(=O)Nc3ccc(S(N)(=O)=O)cc3)c2)on1 | inactive
102 | Cc1cc(=O)n2nc(N3CCCC(C(=O)NCCC4=CCCCC4)C3)sc2n1 (stereo not given) | inactive
103 | O=C(C1CCC1)N1CCN(S(=O)(=O)c2ccc([N+](=O)[O-])cc2)CC1 | inactive
104 | Cc1c(C(=O)NC(=S)NCc2cccnc2)oc2ccccc12 | -24.9 (active)
105 | COc1ccc(-c2ccnc(SCC(=O)N3CCOCC3)n2)cc1 | inactive
